Compounds with a hit are over-represented: about 3.1% of the library has one in this group of screens.
IDH1 R132H inh: human IDH1 R132H inhibition | O75874 | IDH1-R132H enzyme, NADPH consumption, diaphorase/resazurin fluorescence | Potency, µM (highest dose often 76.6 µM), usual class: inhibitors | actives 0.093% (n = 390,000); further: nearly all actives have a fitted effect of over 65% in size
Target sequence (O75874 whole entry R132H, stated change not applied): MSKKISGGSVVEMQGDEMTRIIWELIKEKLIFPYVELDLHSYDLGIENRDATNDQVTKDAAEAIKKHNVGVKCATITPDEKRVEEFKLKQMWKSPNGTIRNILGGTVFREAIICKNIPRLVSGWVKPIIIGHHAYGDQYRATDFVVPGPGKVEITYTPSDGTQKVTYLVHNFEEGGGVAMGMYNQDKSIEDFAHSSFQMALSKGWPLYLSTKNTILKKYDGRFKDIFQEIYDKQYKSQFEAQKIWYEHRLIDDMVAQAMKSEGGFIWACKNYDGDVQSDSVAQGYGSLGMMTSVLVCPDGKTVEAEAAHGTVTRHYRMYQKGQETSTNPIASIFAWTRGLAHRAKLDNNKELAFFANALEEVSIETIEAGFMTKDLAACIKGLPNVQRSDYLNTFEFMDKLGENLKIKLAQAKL
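IDH1-R132H (0.5 ug/mL) preincubated 30 min with compound, then NADPH (0.016 mM) and alpha-KG (2 mM) added; 80 min at RT, pH 7.5. Remaining NADPH coupled via diaphorase/resazurin to fluorescence (540/590 nm); concentration-response curves normalized to no-enzyme control.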
rTrxR1 inhibitor: blocks rat thioredoxin reductase 1 | actives 1% (n = 390,000) | O89049 | Potency, µM (top dose mostly 114 µM), most hits filed as inhibitors | recombinant rTrxR1, NADPH fluorescence consumption, selenite substrate; further: nearly all actives have a fitted effect of over 65% in size
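Rat TrxR1 (90 nM in the dispensed reagent) was pre-reduced with 400 uM NADPH for 5 min at room temperature, then incubated with compound for 15 min. After 400 uM selenite was added, NADPH fluorescence (Ex 340/Em 450 nm) was followed for 8 min.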
TrxR1 substrate: substrates of rat thioredoxin reductase 1 | O89049 | purified TrxR1 substrate turnover, NADPH consumption readout | Potency, µM (series often up to 114 µM) | actives 0.01% (n = 390,000); further: nearly all actives have a fitted effect of over 50% in size
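Rat TrxR1, dispensed at 90 nM, was prereduced with 400 uM NADPH (final) for 5 min at ~22 deg C, then incubated with compound 15 min before 400 uM selenite. A first-read NADPH fluorescence drop versus no-compound background flagged substrates.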
Nrf2 inh: Nrf2 pathway inhibition. actives 2.1% (n = 360,000). A549 ARE-Fluc reporter, luciferase luminescence, 18-24 h. Potency, µM (series often up to 46 µM), hits mostly inhibitors; further: nearly all actives have a fitted effect of over 60% in size
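Nrf2 function is reported as luminescence of an ARE-controlled luciferase in A549 cells. Compounds were tested at several concentrations, and a CellTiter-Fluor read on the same wells flagged cytotoxicity.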
Mito fusion yeast: mitochondrial division inhibition or fusion activation; Potency, µM (highest dose often 46.1 µM), usual class: activators; AID 485298; S. cerevisiae fusion-defective mutant growth rescue, CellTiterGlo 48 h; actives 0.23% (n = 320,000); further: nearly all actives have a fitted effect of over 45% in size
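S. cerevisiae fusion-defective temperature-sensitive mutants (e.g. fzo1-1, mgm1-5) grown 48 h at 37C in YPEG (ethanol/glycerol non-fermentable) medium with 23 nl compound per well; growth rescue read as CellTiterGlo luminescence.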
A549 tox: counter-screen for Nrf2 inhibitors: cytotoxicity in A549 cells; Potency, µM (series often up to 46 µM), actives largely listed as inhibitors; actives 0.16% (n = 390,000); A549 ARE-Fluc cells, CellTiter-Fluor viability, 18-24 h
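A549 ARE_Fluc cells in 5% FBS OPTI-MEM were exposed to compounds in concentration-response for 18-24 h at 37 deg C. Viability was read by CellTiter-Fluor fluorescence (Ex 405/Em 525) after 30 min, before the luciferase read.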
Hits are given with their value; 0 = inactive; ? = inconclusive; - = no result given; ! = not confirmed by another sample; [ ] = dose if it differs, or a comment. The call rests on the fitted dose curve; in most records, active means well fitted curve in the direction sought with a large enough effect; inconclusive means small, poorly fitted or top-dose-only effect, or another doubt; inactive means no such curve, though single readings can be large; an effect the other way counts as inactive or inconclusive.

SMILES	IDH1 R132H inh	rTrxR1 inhibitor	TrxR1 substrate	Nrf2 inh	Mito fusion yeast	A549 tox
O=C(Nc1cccc(Cl)c1)c1ccc(F)c(S(=O)(=O)N2CCN(c3ccccn3)CC2)c1	0	0	0	20.6µM	0	0
CC(=O)c1c(O)cc(O)cc1O	0	3.5µM	0	0	-	0
COc1cccc(N2CCN(CC(=O)c3c(C)[nH]c4ccccc34)CC2)c1	0	0	0	12µM	0	?
CCCSc1nc2c(cnn2-c2ccc(C)cc2)c(=O)[nH]1	0	0	0	18.4µM	0	0
CN(C)c1ccc(/C=C/c2ccnc3ccccc23)cc1Cl	-	0	0	-	-	-
COc1ccc(Cn2c(=O)[nH]c3cc(C(=O)N4CCN(Cc5ccccc5)CC4)ccc3c2=O)cc1	0	0	0	23µM	0	0
O=C(CCC1N=C2c3ccccc3N=C(SCC(=O)Nc3ccccc3F)N2C1=O)NCc1ccccc1 (stereo unspecified)	0	0	0	0	-	0
CCCN1CNc2c(c(=O)[nH]c(=S)n2CCCc2ccccc2)C1	-	0	0	0	-	0
N#Cc1nc(Nc2cc(F)cc(F)c2)c2ncn(CCCN3CCCC3)c2n1	-	-	-	0	-	2.1µM
OC1CCN(c2c3c(nc4cc(-c5cccc(F)c5)nn24)CCCC3)CC1	0	0	0	23µM	?	?
CS/C(=C\[N+](=O)[O-])Nc1ccc(F)cc1	0	?	0	0	0	0
CC(C)OC(=O)c1nn2c(C(F)(F)F)cc(-c3ccc(Br)o3)nc2c1Br	0	25µM	0	0	0	0
Cc1ccc(-n2c(C)cc(C(=O)COc3cccnc3[N+](=O)[O-])c2C)cc1	0	0	0	3.26µM	0	0
COc1ccc(-c2nnc(COc3ccc4ccccc4c3)o2)cc1OC	0	0	0	23µM	0	-
CCOC(=O)C1CCCN(C(=O)c2cccc(NC(=O)c3nsc4ccccc34)c2)C1 (stereo unspecified)	0	0	0	-	-	0
Cc1cc(S(=O)(=O)N(Cc2ccc(C(C)C)cc2)CC2CCCO2)ccc1-n1cnnn1 (stereo unspecified)	0	0	0	23µM	0	0
O=P(Cc1ccccc1)(c1ccccc1)c1ccccc1	0	0	0	0	0	0
COc1ccc2nc(-c3ccccn3)[nH]c2c1	0	0	0	?	0	0
CCCc1cc(-c2n[nH]c(C(=O)OCC)c2-c2cscn2)c(O)cc1O	0	0	0	29µM	0	0
Cn1c(=O)c2[nH]c(-c3ccc(S(=O)(=O)O)cc3)nc2n(C)c1=O	0	32µM!	0	0	0	0
CN1CCN(C2(CNC(=O)c3ccc(C(C)(C)C)cc3)CCCCC2)CC1	0	0	0	0	-	0
Cc1ccc(N2CCN(Cc3nnc(-c4ccc5c(c4)OCO5)o3)CC2)c(C)c1	0	0	0	0	-	0
COc1cc2c(NC3CCN(C)CC3)nc(N3CCCN(C)CC3)nc2cc1O	-	0	0	-	-	-
Cc1ccc(C(=O)N2CCCCC2)cc1NC1=C(Cl)C(=O)N(Cc2ccccc2)C1=O	0	0	0	0	?	0
O=S(=O)(Nc1c(Br)cc(Br)c2cccnc12)C1CCCCC1	-	0	0[0.457 µM]	0	-	0
SMILES	IDH1 R132H inh	rTrxR1 inhibitor	TrxR1 substrate	Nrf2 inh	Mito fusion yeast	A549 tox
CC(=O)c1ccc(NC(=O)c2ncn(-c3ccccc3)n2)cc1	0	0	0	?	-	0
C=CCn1c(COc2cccc(C)c2C)nnc1SCC(=O)N1CCN(c2ccccc2)CC1	0	0	0	16µM	0	?
COc1ccccc1C(=O)Nc1nc2ccccc2[nH]1	0	0	0	?	0	0
CCCN(c1ccc(C(C)C)cc1)S(=O)(=O)c1ccc2c(c1)CCN2C(=O)CC	0	0	0	0	-	0
O=C1N/C(=C/c2ccc(N3CCOCC3)o2)C(=O)N1c1cccc(Cl)c1	0	3.16µM	0	0	0	0
CCCCC(CC)C(=O)Nc1ncc([N+](=O)[O-])s1 (stereo unspecified)	0	0	0	9.2µM	0	18µM
CC1CCN(S(=O)(=O)c2ccc(NC(=O)C3CCN(C(=O)c4ccco4)CC3)cc2)CC1	0	0	0	13µM	0	0
CCN(N=O)c1ccc(/C=C2\C=Cc3ccccc32)cc1	-	0	0	-	-	-
Cc1ccc(C2C=C(c3ccccc3)Nc3ncnn32)cc1 (stereo unspecified)	0	45µM	0	0	-	0
CC(NC(=O)c1cc(COc2ccc3ncccc3c2)on1)c1ccc(F)cc1 (stereo unspecified)	0	0	0	?	0	0
Cc1sc(NC(=O)c2ccc(OCC(C)C)cc2)c(C(N)=O)c1-c1ccc(Cl)cc1Cl	0	0	0	18µM	0	0
O=S1(=O)CCOCCCN1Cc1ccc(F)cc1	-	0	0	-	-	-
Cc1ccc(C2=NN(C(=O)CCl)C(c3cccs3)C2)o1 (stereo unspecified)	0	10µM	0	0	0	0
O=C(Cn1c(=O)n(Cc2nc(-c3ccccc3)no2)c(=O)c2ccccc21)Nc1cccc(C(F)(F)F)c1	0	0	0	16.4µM	-	0
O=C(NC(=S)Nc1ccccc1N1CCCC1)c1ccc(-c2cccc([N+](=O)[O-])c2)o1	0	0	0	0	0	0
COc1cc(CNc2ncnc3c2[nH]c2ccc(C)cc23)cc(OC)c1	0	0	0	15µM	0	0
CCN(C(=O)Cn1cc(C(=O)c2ccc(F)cc2)c(=O)c2ccc(C)nc21)c1cccc(C)c1	0	0	0	0	-	0
CCCNC(=S)N1CCN(c2nc(-c3cccc(OC)c3)cs2)CC1	0	0	0	?	0	0
O=c1c2cc3c(nc2ncn1Cc1ccccc1F)CCCC3	0	0	0	-	-	0
Cc1ccc(C2CC(c3cccs3)=NN2C(=O)c2ccc(Br)o2)cc1 (stereo unspecified)	0	0	0	-	2.8µM	0
CCOC(=O)c1ccc(NC(=O)c2c(NCc3cc(OC)ccc3OC)sc3c2CCC3)cc1	0	0	0	-	-	0
C=CC[n+]1c(-c2ccccc2)csc1NC(C)(C)C	0	0	0	0	0	0
COc1ccc(NC(=O)CCOc2ccccc2F)cc1S(=O)(=O)N1CCCCC1	0	0[2.29 µM]	0	21µM	-	0

Assay outcomes (PubChem)
